Nrf2 ARE act = Nrf2 pathway activation | AREc32 ARE-luciferase reporter (MCF7-derived line), luminescence, 24 h | Potency, µM (series often up to 46.1 µM), hits mostly activators | actives 0.31% (n = 410,000); also: nearly all actives have a fitted effect of over 65% in size
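Each well held 1000 AREc32 cells, which were incubated with compound for 24 hr at 37 deg C after overnight attachment, and ARE reporter activity was quantified by firefly luciferase luminescence.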
Nrf2 inh = Nrf2 pathway inhibition. A549 ARE-Fluc reporter, luciferase luminescence, 18-24 h. Potency, µM (titrated, usually from 46 µM), actives largely listed as inhibitors. actives 2.1% (n = 360,000); also: nearly all actives have a fitted effect of over 60% in size
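Nrf2 activity is the BugLite luminescence, read 15 min after reagent at room temperature, following CellTiter-Fluor cytotoxicity readout (30 min, 37C). Compound titrations were applied for 18-24 h to 5000 A549 ARE_Fluc cells/well in 5% FBS OPTI-MEM.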
TCR activator = activates T cell receptor signaling. primary human leukocytes, anti-CD3, IL-2 HTRF, 48 h. Potency, µM (highest dose often 9.22 µM), most hits filed as activators. 330,000 tested, under 10 active. AID 504894
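Primary human leukocytes were stimulated with a-CD3 beads plus compounds for 48 hr without co-stimulation; secreted IL-2 was quantified by HTRF using a-IL-2-K (europium cryptate) and a-IL-2-d2, excited at 320nm with acceptor emission read at 665nm.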
A-T KAP1 phos = potential ataxia-telangiectasia treatments restoring KAP-1 phosphorylation; actives 0.19% (n = 320,000); F2112 A-T fibroblasts, KAP-1 phosphorylation AlphaLISA; neocarzinostatin DNA damage 30 min before lysis; AID 485349; Potency, µM (top dose mostly 57.5 µM), usual class: activators; also: nearly all actives have a fitted effect of over 45% in size
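ATM-like activity read as KAP-1 phosphorylation via AlphaLISA donor/acceptor antibody pairs after lysis and 6 hr at 25C. Cells were ATM-null patient fibroblasts (F2112, hTERT), dosed 60 min, then exposed to the DSB inducer NCS for 30 min.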
CCT modulator = cytosolic chaperonin activity modulation. purified chaperonin ATPase assay, HTRF ADP detection, 30 min. activity change, % (concentration not given with the values), hits read low. actives 0.3% (n = 360,000); in the data active = activity change below about -30%
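Nucleotide hydrolysis assay: TRiC at 20–40 nM final (set by batch activity) with 10 uM ATP, 30 min at 37 °C, in presence of 76 uM compound. Detection by competitive ADP HTRF, 30 min ambient.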
A549 tox = A549 cytotoxicity, counter-screen for Nrf2 inhibitors. A549 ARE-Fluc cells, CellTiter-Fluor viability, 18-24 h. Potency, µM (titrated, usually from 46 µM), actives largely listed as inhibitors. actives 0.16% (n = 390,000)
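Cytotoxicity counterscreen: CellTiter-Fluor fluorescence was measured in A549 ARE_Fluc cells after 18-24 h of compound exposure in a concentration series. The subsequent BugLite luminescent read reports ARE-luciferase activity.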
Hits are given with their value; i = inactive; ? = inconclusive; nt = no result shown. Compounds with a hit are over-represented: about 2.6% of the library has one in this group of screens. Unless noted, calls follow the shape of the dose curve; as a rule, active = well fitted curve in the direction sought with a large enough effect; inconclusive = small, poorly fitted or top-dose-only effect, or another doubt; inactive = no such curve, though single readings can be large; an effect the other way counts as inactive or inconclusive.

SMILES	Nrf2 ARE act	Nrf2 inh	TCR activator	A-T KAP1 phos	CCT modulator	A549 tox
N/C(=N\OC(=O)N1CCOCC1)c1ccc(Cl)cc1	i	i	i	i	i	i
CCN(c1ccccc1)S(=O)(=O)c1nnc(NC(=O)C(C)Oc2ccccc2)s1 (stereo not given)	i	?	nt	nt	nt	i
O=C(Nc1ccccc1Cl)N1CCCN(c2nc(-c3ccccc3)ns2)CC1	i	?	i	i	i	i
CCN1CCc2c(sc(NC(=O)c3ccc(S(=O)(=O)N(CC)c4ccccc4)cc3)c2C(N)=O)C1	i	16µM	nt	i	i	23µM
Cc1ccc(CNC(=O)c2nc(S(=O)(=O)Cc3ccc(C)cc3)ncc2Cl)cc1	i	12µM	nt	nt	nt	i
Cc1ccc(-c2noc(C3CCCN(S(=O)(=O)c4ccc5ccccc5c4)C3)n2)o1 (stereo not given)	i	?	i	nt	i	i
CC(=O)N1CCc2cc(S(=O)(=O)N3c4ccccc4CC3C)ccc21 (stereo not given)	i	15µM	i	i	i	i
COc1cccc(CN2C(=O)c3ccccc3C2C(=O)NCCc2ccccc2)c1 (stereo not given)	i	i	nt	nt	nt	i
O=C(Nc1ccc(-c2noc(CCc3ccccc3)n2)cc1)c1ccco1	i	?	i	i	-56	i
CCOC(=O)c1cccc(NC(=O)CCCn2c(C)c3cnn(-c4ccccc4)c(=O)c3c2C)c1	i	i	nt	nt	nt	i
O=C(Cn1cc(C(=O)c2ccncc2)c(=O)c2cc(F)ccc21)Nc1ccc(Cl)cc1	i	nt	nt	nt	nt	i
COC(=O)c1ccc2c(=O)n(CCN3CCOCC3)c(SCC(=O)c3ccccc3)nc2c1	i	i	i	18µM	i	i
Cc1cccc2nc(-c3ccccn3)c(Nc3ccccc3)n12	i	10.3µM	nt	nt	nt	i
CCOc1ccc(C(=O)Nc2nnc(S(=O)(=O)N(CC)c3ccccc3C)s2)cc1	i	?	nt	nt	nt	i
Cc1ccc(C)c(-c2csc(Nc3ncccn3)n2)c1	i	i	i	3.2µM	i	i
O=C(O)c1ccc(/C=C2/SC(=S)N(Cc3ccccc3)C2=O)cc1	i	i	i	i	i	i
O=C(NCCc1ccccc1)c1ccc2c(c1)N(Cc1ccccc1Cl)C(=O)c1ccccc1S2	i	nt	nt	nt	nt	i
CCOC(=O)c1ccc(N2C(=O)c3n[nH]c(-c4ccco4)c3C2c2ccc(OCC)cc2)cc1 (stereo not given)	i	18µM	nt	nt	nt	?
COCCc1nn2c(=O)cc(COC(=O)c3ccco3)nc2s1	i	i	nt	nt	nt	i
CCOc1ccc(CN(C)C(=O)c2ccc3c(c2)NC(=O)C(C)S3)cc1OC (stereo not given)	i	16µM	i	i	i	i
C[C@H]1CN(Cc2ccccc2)C(=O)[C@@H]1CC(=O)Nc1ccccc1	i	nt	nt	nt	i	nt
CC1=C(C(=O)OCc2ccc3c(c2)OCO3)C(c2ccccc2OCc2ccccc2)NC(=O)N1 (stereo not given)	i	13µM	i	i	i	i
Oc1ccc(/C=C/c2ccc3ccccc3n2)cc1	i	i	i	i	i	i
Cc1cccc(Cn2c(SCc3ccc(C(=O)NCCc4ccccc4)cc3)nc3cccnc32)c1	i	?	nt	nt	nt	i
COC(=O)C1=C(C(=O)OC)[C@]2([C@H]3CCCCN[C@@H](Cc4ccccc4)C(=O)N3Cc3ccccc3)C=C[C@H]1O2	i	23.1µM	i	i	i	i
SMILES	Nrf2 ARE act	Nrf2 inh	TCR activator	A-T KAP1 phos	CCT modulator	A549 tox
O=C(/C=C/Nc1ccccc1O)c1ccco1	11µM	i	i	i	i	i
Cc1cc(-c2sccc2C)nc(-n2cccc2)n1	5.62µM	i	i	i	i	i
CC(=O)c1ccc(N2CCN(c3ccnc4cc(Cl)ccc34)CC2)cc1	i	1.64µM	i	i	i	i
N#Cc1cc(-c2ccccc2)nc(NN)n1	i	i	i	i	i	i
COc1ccc(NC(=O)c2cccc(N3C(=O)C4C5C=CC(C6CC56)C4C3=O)c2)cc1 (stereo not given)	i	21µM	i	i	i	i
Cc1ccc(NC(=O)Cn2c(=O)cnc3ccccc32)cc1S(=O)(=O)N1CCCCC1	i	13µM	i	i	i	i
CCCOc1cccc(C2c3c(oc4ccc(F)cc4c3=O)C(=O)N2c2nc(C)c(C(C)=O)s2)c1 (stereo not given)	i	i	nt	nt	nt	i
Cc1ccc(Cl)cc1NC(=O)CN1C(=O)NC2(CCCCCC2)C1=O	i	i	i	i	i	i
COCCOC(=O)C1=C(C)NC(=O)NC1c1cn(-c2ccccc2)nc1-c1ccccc1 (stereo not given)	i	?	nt	nt	nt	i
COc1ccc(C(=O)c2cc([N+](=O)[O-])ccc2N2CCN(C)CC2)cc1	i	i	i	i	i	15µM
Cc1ccc(NC(=O)COc2ncnc3ccccc23)cc1S(=O)(=O)N1CCOCC1	i	i	i	i	i	i
Cc1ccc(NC(=O)c2cc(=O)c3ccccc3o2)cc1S(=O)(=O)N1CCCCC1	i	16µM	i	?	i	i
CN(Cc1cccc(F)c1)C(=O)c1cccc(S(=O)(=O)N2CCN(Cc3ccccc3)CC2)c1	i	?	i	i	i	i
COc1cc2c(cc1OC)C(C(=O)Nc1cc(OC)c(OC)c(OC)c1)C(c1cccnc1)N(C)C2=O (stereo not given)	i	i	i	i	i	i
O=C(Nc1ccc(Cl)cc1)N1CCN(c2ccc3nnc(-c4ccccc4)n3n2)CC1	i	26µM	nt	nt	nt	i
O=C(c1ccc(Cn2c(=O)[nH]c3ccsc3c2=O)cc1)N1CCN(c2ccccc2)CC1	i	?	i	i	i	i
CS(=O)(=O)Nc1cccc(-c2cc(F)c(S(=O)(=O)N3CCN(S(=O)(=O)c4ccc5c(c4)OCCO5)CC3)cc2F)c1	nt	i	nt	nt	nt	i
CCCOc1ccccc1C1NC(=O)NC(C)=C1C(=O)OCCOC (stereo not given)	i	i	i	i	i	i
Cc1cccc(C)c1NC(=S)NCCSc1ccc(Cl)cc1	i	25.9µM	i	i	i	?
N/C(=N\OC(=O)c1ccco1)c1cccc(Br)c1	4.47µM	?	i	i	i	i
Cc1ccc(NC(=O)CCSc2nc(-c3ccco3)cc(C(F)(F)F)n2)cc1F	i	10.3µM	nt	nt	nt	i
Cc1ccc(NC(=O)c2cc3c(s2)CCC3)cc1S(=O)(=O)N1CCOCC1	i	21µM	i	i	i	i
O=C(OCc1c(-c2ccccc2)ncc2ccccc12)c1cccs1	?	16.4µM	i	i	i	?

Source: PubChem BioAssay
